Measurements: PubChem BioAssay (NCATS)
Records with an inconclusive call do not appear. The list shows a part of the results. Calls of active or inactive are those of the source. Unless noted, calls follow the shape of the dose curve; as a rule, active = well fitted curve in the direction sought with a large enough effect; inconclusive = small, poorly fitted or top-dose-only effect, or another doubt; inactive = no such curve, though single readings can be large; an effect the other way counts as inactive or inconclusive.

Columns and labels:
[1] = molecular target: Tyrosyl-DNA phosphodiesterase 1 (Homo sapiens) (UniProt Q9NUW8); assay: Confirmation Assay for Inhibitors of Tyrosyl-DNA Phosphodiesterase (TDP1) (AID 489007); conditions: recombinant human TDP1 enzymatic activity, dose-response; also: potency is read from the fitted curve at half-maximal effect; nearly all actives have a fitted effect of over 40% in size
Procedure, shortened: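 Tdp1 1 nM + cpd, 15 min RT; add biotin/phosphotyrosine-FITC oligo 15 nM, 5 min RT; add AS donor/acceptor beads 10 ug/ml, 10 min RT; read AlphaScreen. No-enzyme wells = max signal.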

[2] = molecular target: Rap guanine nucleotide exchange factor 3 (Homo sapiens) (UniProt O95398); assay: Confirmatory qHTS for agonist of cAMP-regulated guanine nucleotide exchange factor 3 (EPAC1) (AID 1645881);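 also: EPAC1 catalysed release of BODIPY-GDP from Rap1B seen as fluorescence loss; 100% = effect of cAMP agonist control; nearly all actives have a fitted effect of over 75% in size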
Chain of Rap guanine nucleotide exchange factor 3 (Homo sapiens) (O95398 whole entry, looked up): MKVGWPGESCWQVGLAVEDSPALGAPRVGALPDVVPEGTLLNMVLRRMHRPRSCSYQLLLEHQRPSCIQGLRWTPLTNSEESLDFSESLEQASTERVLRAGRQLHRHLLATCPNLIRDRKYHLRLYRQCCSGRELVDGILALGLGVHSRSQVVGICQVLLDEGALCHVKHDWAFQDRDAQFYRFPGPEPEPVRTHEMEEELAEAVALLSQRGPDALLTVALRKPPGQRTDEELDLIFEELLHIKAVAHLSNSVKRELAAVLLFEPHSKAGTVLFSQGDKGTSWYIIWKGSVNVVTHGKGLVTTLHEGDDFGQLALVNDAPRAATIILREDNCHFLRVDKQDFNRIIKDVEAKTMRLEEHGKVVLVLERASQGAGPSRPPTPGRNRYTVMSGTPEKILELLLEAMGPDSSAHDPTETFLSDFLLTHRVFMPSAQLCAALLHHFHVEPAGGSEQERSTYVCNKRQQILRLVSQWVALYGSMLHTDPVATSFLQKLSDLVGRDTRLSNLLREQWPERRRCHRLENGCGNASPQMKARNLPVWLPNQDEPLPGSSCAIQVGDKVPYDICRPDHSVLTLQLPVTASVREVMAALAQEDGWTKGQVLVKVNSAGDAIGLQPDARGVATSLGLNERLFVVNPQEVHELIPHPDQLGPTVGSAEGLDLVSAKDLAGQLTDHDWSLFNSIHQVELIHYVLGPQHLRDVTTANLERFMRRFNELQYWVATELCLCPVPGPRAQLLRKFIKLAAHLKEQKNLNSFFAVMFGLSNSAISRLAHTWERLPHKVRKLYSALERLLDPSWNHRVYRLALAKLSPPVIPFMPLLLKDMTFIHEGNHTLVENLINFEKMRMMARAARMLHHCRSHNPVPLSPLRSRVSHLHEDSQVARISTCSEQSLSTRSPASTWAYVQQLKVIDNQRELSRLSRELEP

[3] = molecular target: Rap guanine nucleotide exchange factor 4 (Homo sapiens) (UniProt Q8WZA2); assay: Confirmatory qHTS for agonist of cAMP-regulated guanine nucleotide exchange factor 4 (EPAC2) (AID 1645884);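 also: nucleotide exchange releases bodipy-GDP from Rap1 and this lowers its fluorescence; % is scaled to controls: 0 for no effect and ±100 for the full control effect; nearly all actives have a fitted effect of over 65% in size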
Chain of Rap guanine nucleotide exchange factor 4 (Homo sapiens) (Q8WZA2 whole entry, looked up): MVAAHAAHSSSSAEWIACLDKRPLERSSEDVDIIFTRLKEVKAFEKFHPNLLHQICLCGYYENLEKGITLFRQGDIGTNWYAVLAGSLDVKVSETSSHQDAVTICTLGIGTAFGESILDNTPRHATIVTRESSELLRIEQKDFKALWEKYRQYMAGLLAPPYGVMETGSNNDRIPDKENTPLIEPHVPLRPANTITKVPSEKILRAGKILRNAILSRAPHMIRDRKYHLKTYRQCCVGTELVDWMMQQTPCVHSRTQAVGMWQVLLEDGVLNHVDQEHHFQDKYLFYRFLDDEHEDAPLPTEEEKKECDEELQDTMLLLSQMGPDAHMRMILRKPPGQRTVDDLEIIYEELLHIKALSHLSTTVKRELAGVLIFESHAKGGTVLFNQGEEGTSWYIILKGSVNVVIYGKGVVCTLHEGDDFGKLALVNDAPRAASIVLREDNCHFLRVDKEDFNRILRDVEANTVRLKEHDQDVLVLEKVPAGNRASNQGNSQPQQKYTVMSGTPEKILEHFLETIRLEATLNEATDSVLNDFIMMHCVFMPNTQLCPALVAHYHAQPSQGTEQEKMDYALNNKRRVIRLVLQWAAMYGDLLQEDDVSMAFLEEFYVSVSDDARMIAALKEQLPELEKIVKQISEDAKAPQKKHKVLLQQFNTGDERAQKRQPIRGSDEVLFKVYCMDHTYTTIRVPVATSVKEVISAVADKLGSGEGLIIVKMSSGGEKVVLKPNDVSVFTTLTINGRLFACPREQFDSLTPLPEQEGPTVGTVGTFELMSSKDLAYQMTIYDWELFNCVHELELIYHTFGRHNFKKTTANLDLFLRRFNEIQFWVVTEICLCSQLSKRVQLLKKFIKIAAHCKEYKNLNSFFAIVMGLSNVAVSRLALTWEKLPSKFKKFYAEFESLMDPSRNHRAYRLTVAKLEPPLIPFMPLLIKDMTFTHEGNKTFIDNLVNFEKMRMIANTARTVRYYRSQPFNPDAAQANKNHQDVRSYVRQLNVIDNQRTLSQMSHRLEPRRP

[4] = molecular target: Rap guanine nucleotide exchange factor 4 (Homo sapiens) (UniProt Q8WZA2); assay: Confirmatory qHTS for antagonist of cAMP-regulated guanine nucleotide exchange factor 4 (EPAC2) (AID 1645885); also: % is scaled to controls: 0 for no effect and ±100 for the full control effect; nearly all actives have a fitted effect of over 25% in size
[5] = molecular target: Rap guanine nucleotide exchange factor 3 (Homo sapiens) (UniProt O95398); assay: Counterscreen qHTS for antagonist of cAMP-regulated guanine nucleotide exchange factor 3 (EPAC1) (AID 1645888);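 also: fluorescence loss as bound BODIPY-GDP is released from Rap1B; % of control where 0% means no effect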
Procedure, shortened: (§1)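 Rap1B–BODIPY-GDP (250 nM) with 50 uM GDP; compounds pin-transferred to 9.74 nM–152 uM final (activator) or from 7.32 nM upwards (inhibitor). Fluorescence Ex/Em 480/540 nm read at 5 and 30 min, then after adding cAMP or buffer, at room temperature.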

[6] = molecular target: Rap guanine nucleotide exchange factor 3 (Homo sapiens) (UniProt O95398); assay: Counterscreen qHTS for agonist of cAMP-regulated guanine nucleotide exchange factor 3 (EPAC1) (AID 1645889); also: % of control where 0% means no effect; nearly all actives have a fitted effect of over 40% in size
Procedure, shortened: as §1

[7] = molecular target: Tumor susceptibility gene 101 protein (Homo sapiens) (UniProt Q99816); assay: qHTS Assay for Iinhibitors of HIV-1 Budding by Blocking the Interaction of PTAP/TSG101: Hit Validation (AID 651600); also: nearly all actives have a fitted effect of over 70% in size; also: potency is read from the fitted curve at half-maximal effect; as to activity change, negative = inhibition: % is scaled to controls: 0 for no effect and ±100 for the full control effect
Chain of Tumor susceptibility gene 101 protein (Homo sapiens) (Q99816 whole entry, looked up, the tested form may be a part): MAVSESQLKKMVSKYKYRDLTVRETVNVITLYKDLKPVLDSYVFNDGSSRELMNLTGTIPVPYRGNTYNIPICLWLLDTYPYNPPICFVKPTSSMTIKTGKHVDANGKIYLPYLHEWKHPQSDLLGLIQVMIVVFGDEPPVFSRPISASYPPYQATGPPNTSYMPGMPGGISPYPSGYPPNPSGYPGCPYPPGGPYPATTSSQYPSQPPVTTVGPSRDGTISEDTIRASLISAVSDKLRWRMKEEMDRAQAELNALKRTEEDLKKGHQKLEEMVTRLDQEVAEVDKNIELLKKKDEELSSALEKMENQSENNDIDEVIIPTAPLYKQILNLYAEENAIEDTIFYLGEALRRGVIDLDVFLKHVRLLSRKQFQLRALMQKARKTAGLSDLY
Procedure, shortened: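 Fluorescence polarization binding assay: Tsg101 binding domain (10 uM final) pre-dispensed with compounds, then FITC-labeled PTAP-motif peptide (50 nM final) added; 20 min at r.t. in HEPES pH 7.5 buffer with NaCl, Tween 20, EDTA, TCEP.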

[8] = molecular target: Lysosomal acid glucosylceramidase (Homo sapiens) (UniProt P04062); assay: Glucocerebrosidase-p2 (AID 348; in the data active = potency below about 10 µM; also: potency is read from the fitted curve at half-maximal effect); conditions: purified GBA, blue fluorogenic substrate, 40 min
Procedure, shortened: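 Compounds titrated from 0.6 nM upwards against 0.2 nM enzyme in pH 5.9 citric acid/KH2PO4, taurocholate, tween-20; blue fluorogenic substrate 80 uM, 40 min room temperature, stopped and read Ex 365/Em 440 for AC50.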

[9] = molecular target: Cytochrome P450 1A2 (Homo sapiens) (UniProt P05177); assay: p450-cyp1a2 (AID 410; calls by dose curve; also: potency is read from the fitted curve at half-maximal effect)
Procedure, shortened: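 Luminescent readout of luciferin formed from Luciferin-ME by human CYP1A2; data normalized against complete inhibition by 57 uM furafylline. Enzyme 20nM, substrate 100uM at Km, 100mM KPO4 buffer, 60 min reaction at room temperature.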

[10] = molecular target: Glucocorticoid receptor (Homo sapiens) (UniProt P04150); assay: GR-GFP Redistribution (AID 450;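 active = compounds whose dose series gives a full or clear partial fitted curve of increased nuclear translocation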; also: potency is read from the fitted curve at half-maximal effect); conditions: U2OS GR-GFP nuclear translocation, laser cytometry, 2 h
Chain of Glucocorticoid receptor (Homo sapiens) (P04150 whole entry, looked up, the tested form may be a part): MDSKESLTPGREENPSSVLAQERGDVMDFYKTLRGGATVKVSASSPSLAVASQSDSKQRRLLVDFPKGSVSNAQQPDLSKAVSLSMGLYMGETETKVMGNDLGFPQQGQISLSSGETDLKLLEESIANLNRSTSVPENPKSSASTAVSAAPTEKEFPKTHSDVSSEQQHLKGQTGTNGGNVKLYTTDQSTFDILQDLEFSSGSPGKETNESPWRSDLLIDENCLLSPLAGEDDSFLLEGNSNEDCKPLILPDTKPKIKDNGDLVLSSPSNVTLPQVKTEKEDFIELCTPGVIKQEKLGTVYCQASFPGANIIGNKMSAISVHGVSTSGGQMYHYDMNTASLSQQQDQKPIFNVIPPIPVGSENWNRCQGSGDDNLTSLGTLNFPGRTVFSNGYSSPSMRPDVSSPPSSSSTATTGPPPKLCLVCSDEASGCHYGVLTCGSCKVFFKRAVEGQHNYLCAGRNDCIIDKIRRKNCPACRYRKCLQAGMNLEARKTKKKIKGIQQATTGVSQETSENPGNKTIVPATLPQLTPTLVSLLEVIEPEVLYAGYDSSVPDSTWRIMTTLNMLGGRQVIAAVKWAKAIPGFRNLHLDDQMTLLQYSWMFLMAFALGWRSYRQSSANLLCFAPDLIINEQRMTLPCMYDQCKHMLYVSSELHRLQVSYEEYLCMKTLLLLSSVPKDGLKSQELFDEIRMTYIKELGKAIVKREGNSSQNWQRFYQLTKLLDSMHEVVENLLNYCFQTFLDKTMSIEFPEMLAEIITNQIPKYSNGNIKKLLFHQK

[11] = molecular target: Glucocorticoid receptor (Homo sapiens) (UniProt P04150); assay: GR-EFC Redistribution (AID 451; calls by dose curve; also: potency is read from the fitted curve at half-maximal effect); conditions: CHO-K1 GR-EFC translocation, beta-gal luminescence, 2 h
Procedure, shortened: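 CHO-K1 cells expressing nuclear EA and GR-ED fragments of b-gal; compounds titrated up to 46 uM final, 2 h at 37 C. GR nuclear translocation read as complemented b-gal luminescence after 1 h RT detection.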

[12] = molecular target: Mitogen-activated protein kinase 10 (Mus musculus) (UniProt Q61831); assay: JNK3 AlphaScreen Assay (AID 530; active = well fitted curve in either direction with a large enough effect, not every such curve was filed as active;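 also: kinase came from lysate of stimulated human HepG2 cells; signal reports phosphorylation of biotinylated GST-cJun 1-79 at Ser73 with 10 µM ATP; series mostly up to about 57 µM; % is scaled to controls: 0 for no effect and ±100 for the full control effect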)
Procedure, shortened: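 Pre-activated (IL-1β/TNFα) JNK3 in HepG2 lysates phosphorylates biotin-GST-cJun(1-79), 10 uM ATP; anti-phospho-cJun(Ser73) AlphaScreen read at room temperature, pH 7.6 Tris buffer. Compounds pre-incubated 15 min as titrations.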

[13] = molecular target: 3',5'-cyclic-AMP phosphodiesterase 4B (Homo sapiens) (UniProt Q07343); assay: qHTS Assay for Inhibitors of PDE-IV (AID 607; active = well fitted activation curve with a large enough effect in the main read-out, with a control signal flat, not every such curve was filed as active; also: % of control where 0% means no effect)
Procedure, shortened: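 HEK293 ACTOne cells with CNG channel (1000/well), endogenous PDE4; membrane potential dye, compounds up to 22.9 uM final. Fluorescence Ex 535/Em 590; RO 20-1724 (100 uM final) as reference.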

[14] = molecular target: Cytochrome P450 2C9 (Homo sapiens) (UniProt P11712); assay: qHTS Assay for Inhibitors and Substrates of Cytochrome P450 2C9 (AID 883); also: potency is read from the fitted curve at half-maximal effect; nearly all actives have a fitted effect of over 60% in size
Chain of Cytochrome P450 2C9 (Homo sapiens) (P11712 whole entry, looked up): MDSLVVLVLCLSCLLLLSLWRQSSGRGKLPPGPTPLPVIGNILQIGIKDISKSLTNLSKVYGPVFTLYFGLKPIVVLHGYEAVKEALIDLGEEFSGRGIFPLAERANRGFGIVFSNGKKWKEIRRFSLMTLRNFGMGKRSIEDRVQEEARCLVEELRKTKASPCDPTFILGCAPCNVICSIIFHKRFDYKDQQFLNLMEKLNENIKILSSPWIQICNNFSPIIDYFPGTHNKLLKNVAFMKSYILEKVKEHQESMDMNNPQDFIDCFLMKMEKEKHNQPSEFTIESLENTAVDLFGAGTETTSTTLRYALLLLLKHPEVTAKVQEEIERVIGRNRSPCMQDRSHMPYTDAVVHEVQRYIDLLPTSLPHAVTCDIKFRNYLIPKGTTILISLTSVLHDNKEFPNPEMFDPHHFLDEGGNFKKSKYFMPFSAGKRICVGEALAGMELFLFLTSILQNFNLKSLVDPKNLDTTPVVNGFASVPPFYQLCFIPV
Procedure, shortened: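 Human CYP2C9 (10nM) with Luciferin-H at 100uM (its KM) in 25mM KPO4; compound preincubated 10 min at 37C, then NADPH regeneration for 60 min at 37C. Luciferin read by luminescence after detection reagent; normalized to 57uM sulphaphenazole as full inhibition.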

[15] = molecular target: Cytochrome P450 3A4 (Homo sapiens) (UniProt P08684); assay: qHTS Assay for Inhibitors and Substrates of Cytochrome P450 3A4 (AID 884); also: potency is read from the fitted curve at half-maximal effect; nearly all actives have a fitted effect of over 50% in size
Chain of Cytochrome P450 3A4 (Homo sapiens) (P08684 whole entry, looked up): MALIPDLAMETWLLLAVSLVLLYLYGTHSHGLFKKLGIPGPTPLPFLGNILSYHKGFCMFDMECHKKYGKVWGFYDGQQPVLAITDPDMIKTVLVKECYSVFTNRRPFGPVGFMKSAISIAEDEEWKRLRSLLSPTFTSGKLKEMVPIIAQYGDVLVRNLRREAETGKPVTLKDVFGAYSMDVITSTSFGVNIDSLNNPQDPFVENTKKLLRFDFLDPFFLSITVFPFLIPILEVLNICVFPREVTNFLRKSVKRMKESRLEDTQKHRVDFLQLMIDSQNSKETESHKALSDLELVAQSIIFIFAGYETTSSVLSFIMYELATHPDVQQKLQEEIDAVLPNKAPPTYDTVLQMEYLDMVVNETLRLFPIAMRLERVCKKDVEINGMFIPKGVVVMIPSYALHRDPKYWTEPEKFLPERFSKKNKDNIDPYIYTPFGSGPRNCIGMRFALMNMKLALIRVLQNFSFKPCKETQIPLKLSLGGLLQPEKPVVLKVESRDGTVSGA
Procedure, shortened: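 20 nM human CYP3A4 with 25 uM Luciferin-PPXE (at KM) in 200 mM KPO4, preincubated 10 min with compound; NADPH regeneration started a 60 min RT reaction. Luciferin detected by luminescence, normalized to 57 uM ketoconazole as full inhibition.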

[16] = molecular target: Cytochrome P450 3A4 (Homo sapiens) (UniProt P08684); assay: qHTS Assay for Activators of Cytochrome P450 3A4 (AID 885); also: nearly all actives have a fitted effect of over 65% in size
Procedure, shortened: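 Human CYP3A4 (20 nM) with Luciferin-PPXE at 25 uM (its KM) in 200 mM KPO4; 10 min compound preincubation, then NADPH regeneration and 60 min reaction at RT. Luciferin read by luminescence; normalized to 57 uM ketoconazole full inhibition.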

[17] = molecular target: Cytochrome P450 2D6 (Homo sapiens) (UniProt P10635); assay: qHTS Assay for Inhibitors and Substrates of Cytochrome P450 2D6 (AID 891); also: potency is read from the fitted curve at half-maximal effect; nearly all actives have a fitted effect of over 60% in size
Procedure, shortened: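 Human CYP2D6 (5 nM) with 30 uM Luciferin-ME EGE (at Km) in 100 mM KPO4, compound preincubated 10 min, then NADPH regeneration system for 60 min at room temperature. Luciferin read by luminescence; normalized to 1.43 uM quinidine.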

[18] = molecular target: Cytochrome P450 2C19 (Homo sapiens) (UniProt P33261); assay: qHTS Assay for Inhibitors and Substrates of Cytochrome P450 2C19 (AID 899); also: potency is read from the fitted curve at half-maximal effect; nearly all actives have a fitted effect of over 60% in size
Procedure, shortened: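 5 nM human CYP2C19 with 10uM Luciferin-H EGE (at KM) in 50mM KPO4, compound preincubated 10 min at 37C, then NADPH regeneration for 60 min at 37C. Luciferin read by luminescence after detection reagent; normalized to 57uM ketoconazole as full inhibition.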

[19] = molecular target: DNA polymerase eta (Homo sapiens) (UniProt Q9Y253); assay: qHTS for Inhibitors of Polymerase Eta: Confirmatory Assay for Cherry-picked Compounds (AID 720502); conditions: Pol eta primer extension, TAMRA/BHQ fluorescence, 10 min; also: potency is read from the fitted curve at half-maximal effect
Procedure, shortened: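 The reaction starts with 50 nM final labeled DNA substrate added to Pol eta (10 nM) that had sat with compound for 15 min. TAMRA emission at 598 nm is read at 0 and 10 min.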

[20] = molecular target: Lethal(3)malignant brain tumor-like protein 1 (Homo sapiens) (UniProt Q9Y468); assay: qHTS Assay for the Inhibitors of L3MBTL1: Hit Validation (AID 540279); conditions: L3MBTL1 methyl-lysine binding inhibition, biochemical qHTS; also: potency is read from the fitted curve at half-maximal effect; nearly all actives have a fitted effect of over 70% in size
Chain of Lethal(3)malignant brain tumor-like protein 1 (Homo sapiens) (Q9Y468 whole entry, looked up): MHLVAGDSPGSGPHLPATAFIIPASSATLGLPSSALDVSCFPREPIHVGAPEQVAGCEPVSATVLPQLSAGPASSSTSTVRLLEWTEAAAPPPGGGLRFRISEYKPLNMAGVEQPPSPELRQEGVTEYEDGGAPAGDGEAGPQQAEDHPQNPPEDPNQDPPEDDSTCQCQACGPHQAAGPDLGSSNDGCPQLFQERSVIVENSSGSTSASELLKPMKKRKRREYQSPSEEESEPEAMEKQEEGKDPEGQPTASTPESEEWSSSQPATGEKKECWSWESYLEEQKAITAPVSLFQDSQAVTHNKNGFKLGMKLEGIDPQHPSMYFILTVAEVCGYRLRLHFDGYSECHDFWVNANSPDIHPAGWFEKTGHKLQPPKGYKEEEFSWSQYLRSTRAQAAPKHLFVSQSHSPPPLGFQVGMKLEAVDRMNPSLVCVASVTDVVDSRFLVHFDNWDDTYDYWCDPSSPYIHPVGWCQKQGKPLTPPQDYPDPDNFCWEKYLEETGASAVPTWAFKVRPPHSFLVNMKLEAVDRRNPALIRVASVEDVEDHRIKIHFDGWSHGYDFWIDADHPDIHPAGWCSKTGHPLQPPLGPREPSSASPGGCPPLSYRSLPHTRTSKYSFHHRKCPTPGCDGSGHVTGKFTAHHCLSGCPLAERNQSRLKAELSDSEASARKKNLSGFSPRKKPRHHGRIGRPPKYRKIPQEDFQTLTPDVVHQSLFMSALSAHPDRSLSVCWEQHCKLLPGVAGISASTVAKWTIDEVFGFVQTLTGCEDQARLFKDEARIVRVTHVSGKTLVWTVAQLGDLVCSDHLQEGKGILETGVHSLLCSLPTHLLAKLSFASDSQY
Procedure, shortened: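 L3MBTL1 (50 nM final) preformed 30 min with biotinylated H3(1-15)K9me1 peptide (75 nM), then compound 30 min at room temperature. Streptavidin donor and nickel chelate acceptor AlphaScreen beads (10 ug/mL each final) added for 30 min before read.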

[21] = qHTS Assay for the Inhibitors of L3MBTL1: Hit Validationin AlphaScreen Counterscreen (AID 602224); also: 0% is about no effect
Procedure, shortened: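 Bead-bridging control using 1 nM b-His6 linking streptavidin donor and nickel chelate acceptor beads (10 ug/mL each, final). Compound exposure 15 min, then beads, 30 min dark incubation at room temperature before AlphaScreen reading.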

COc1ccc(C(CC(=O)N2CCCC2)c2c(OC)cc(OC)c3c(-c4ccccc4)cc(=O)oc23)cc1 (configuration not stated)
inactive: Potency [2] | Potency [3] | Potency [4] | Potency [5]
active: Potency [1] 2.24 µM

CCCN(CCC)C(=O)Cn1c(=O)c2sccc2n2c(=S)sc(-c3ccccc3)c12
inactive: Potency [2] | activation [3] 2.59% [at 17.1 µM, percent relative to cAMP agonist control] | Potency [4] | activity change, negative = inhibition [5] -19.9% [at 30.8 µM] | activation [6] -0.211% [at 30.8 µM]

C=CCn1c(=O)/c(=C/c2ccc(C)o2)s/c1=C(/C#N)C(=O)c1ccccc1
inactive: Potency [2] | activation [3] 3.1% [at 17.1 µM, percent relative to cAMP agonist control] | Potency [4] | activity change, negative = inhibition [5] -7.69% [at 30.8 µM] | activation [6] 34.7% [at 30.8 µM]
active: Potency [7] 18.3 µM

O=C(O)COc1ccc(/C=N/NC(=O)c2ccc(-c3csc(Nc4ccc(Cl)cc4)n3)cc2)cc1
inactive: Potency [2] | Potency [3] | Potency [4] | Potency [6]

CC1Sc2ccc(C#N)cc2N(Cc2cccc(C(F)(F)F)c2)C1=O (configuration not stated)
inactive: Potency [2] | Potency [3] | Potency [4] | Potency [6]

O=C1C=C(NCCc2cc(Br)c(O)c(Br)c2)C(=O)c2ncccc21
active: Potency [9] 3.16 µM | Potency [14] 1.58 µM | Potency [15] 3.16 µM | Potency [17] 1.58 µM | Potency [18] 501 nM
inactive: Potency [8] > 11.4 µM | Potency [10] > 46 µM | Potency [11] > 9.22 µM | activity change, negative = inhibition [12] 0.257% [at 11.4 µM] | Potency [13] | activity change, positive = activation [16] -62.8% [at 11.4 µM] | Potency [2] | activation [3] 5.19% [at 17.1 µM, percent relative to cAMP agonist control] | Potency [4] | activity change, negative = inhibition [5] -20.2% [at 30.8 µM] | activation [6] 14.9% [at 30.8 µM]

O=C(Nc1nc(-c2ccco2)c(-c2ccco2)s1)c1ccco1
active: Potency [19] 26.9 µM
inactive: Potency [2] | activation [3] 2.72% [at 17.1 µM, percent relative to cAMP agonist control] | Potency [4] | activity change, negative = inhibition [5] 0.168% [at 30.8 µM]

COc1ccc2nc(N3CCCC3)c(C#N)cc2c1
inactive: Potency [7] | Potency [2] | activation [3] 3.12% [at 17.1 µM, percent relative to cAMP agonist control] | Potency [4] | activity change, negative = inhibition [5] -11.6% [at 30.8 µM]

Cc1ccc(/C=C/C(=O)Nc2ccc([N+](=O)[O-])c(NC(=O)/C=C/c3ccc(C)o3)c2)o1
active: Potency [20] 3.77 µM
inactive: outcome [21] | Potency [2] | activation [3] 6% [at 17.1 µM, percent relative to cAMP agonist control] | Potency [4] | activity change, negative = inhibition [5] 4.14% [at 30.8 µM] | activation [6] 27.5% [at 30.8 µM]
